PubChem BioAssay (NCI)
About 83,000 compounds went through this panel and 20% of them were active in at least one assay; those are over-represented in the sample as a whole.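 Cells were grown in 96-well plates and exposed to the test compound at a single concentration for 48 hours; results are reported as percent growth, with values below 10 considered active.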 Unmarked numbers belong to inactive results. Calls of active or inactive are those of the source.

Legend:
Test in all cases: NCI-60 one-dose screen, 48 h (100 = growth as untreated, 0 = no growth, -100 = all killed)
Conditions in all cases: 10 µM unless noted
NCI-H23 lung = system: NCI-H23 lung
NCI-H226 lung = system: NCI-H226 lung
NCI-H322M lung = system: NCI-H322M lung
HOP-62 NSCLC = system: HOP-62 NSCLC
NCI-H460 lung = system: NCI-H460 lung
HOP-92 NSCLC = system: HOP-92 NSCLC
NCI-H522 lung = system: NCI-H522 lung
A549/ATCC NSCLC = system: A549/ATCC NSCLC
786-0 renal = system: 786-0 renal
COLO 205 colon = system: COLO 205 colon
DU-145 prostate = system: DU-145 prostate
K-562 leukemia = system: K-562 leukemia
MALME-3M melanoma = system: MALME-3M melanoma
RXF 393 renal = system: RXF 393 renal
SF-268 CNS = system: SF-268 CNS
SF-295 CNS = system: SF-295 CNS
SF-539 CNS = system: SF-539 CNS
UACC-257 melanoma = system: UACC-257 melanoma
M14 melanoma = system: M14 melanoma
MDA-MB-231 breast = system: MDA-MB-231 breast

Row | Structure (SMILES) | growth (NCI-H23 lung) | growth (NCI-H226 lung) | growth (NCI-H322M lung) | growth (HOP-62 NSCLC) | growth (NCI-H460 lung) | growth (HOP-92 NSCLC) | growth (NCI-H522 lung) | growth (A549/ATCC NSCLC) | growth (786-0 renal) | growth (COLO 205 colon) | growth (DU-145 prostate) | growth (K-562 leukemia) | growth (MALME-3M melanoma) | growth (RXF 393 renal) | growth (SF-268 CNS) | growth (SF-295 CNS) | growth (SF-539 CNS) | growth (UACC-257 melanoma) | growth (M14 melanoma) | growth (MDA-MB-231 breast)
1 | CCOC(=O)C1=C(N)N(c2ccccc2)C2=C(C(=O)CC(C)(C)C2)C1c1cccc(Cl)c1Cl (centres undefined) | 69.7% | 40.3% | 77.8% | 40.8% | 61% | -0.828% (active) | 74.9% | 60.6% | 67.7% | 80.6% | 81% | 59.5% | 77.6% | 53.4% | 66% | 53.5% | 32.6% | 85.4% | 81% | 
2 | O=C(O)c1ccc(-c2ccc(/C=N/NC(=O)c3[nH]c4ccc(Br)cc4c3-c3ccccc3)s2)cc1 | 8.04% (active) | 22.8% | 20.4% | 28.5% | 0.163% (active) | -4.63% (active) | -1.38% (active) | 23.1% | 16.5% | 23.6% | 28.2% | 22.5% | -8.14% (active) | -24.4% (active) | 21.1% | -11.9% (active) | 1.96% (active) | 44.3% | 28.2% | 
3 | Clc1cccc(Cl)c1/C=C/c1cc(/C=C/c2ccc(Br)cc2)c2ccccc2n1 | 98.2% | 93% | 89.7% | 94% | 99.5% | 86.2% | 97.9% | 98.2% | 92.2% | 117% | 110% | 99.5% | 91.8% | 83.4% | 110% | 99.2% | 95.7% | 105% | 101% | 
4 | CC(=O)Nc1cccc(Nc2nc(NCc3ccccc3)c3ccccc3n2)c1 | -86.3% (active) | -84.3% (active) | -97.2% (active) | -90.8% (active) | -79.5% (active) | -83.5% (active) | -83.8% (active) | -69% (active) | -89.1% (active) | -93.9% (active) | -93.7% (active) | -59% (active) | -94.2% (active) | -95.2% (active) | -72.8% (active) | -98.9% (active) | -98% (active) | -83.6% (active) | -86.5% (active) | 
5 | COc1ccc(/C=C2\C(=O)Nc3ccc(Cl)cc32)cc1OCc1ccccn1 | 31.6% | 15.6% | 56% | 14.6% | 26.4% | -12.7% (active) | 81.1% | 41% | -18.6% (active) | 77.8% | 57.5% | 51.6% | 38.2% | 2.03% (active) | 44% | 38.4% | -9.35% (active) | 72.6% | 52.8% | 
6 | CSc1ccc(NC(=O)c2ccc3nnn(/C(C#N)=C/c4ccccn4)c3c2)cc1 | -95.9% (active) | -94.9% (active) | 3.57% (active) | -58.1% (active) | -47.2% (active) | -77.6% (active) | -95.4% (active) | -52.5% (active) | -98.1% (active) | -88.4% (active) | -97.9% (active) | -5.65% (active) | -94.6% (active) | -98.6% (active) | -3.01% (active) | -73.3% (active) | -99.3% (active) | -76.9% (active) | -89.7% (active) | 
7 | O=C(N/N=C/c1ccc(-c2ccc(O)cc2)s1)c1[nH]c2ccc(Br)cc2c1-c1ccccc1 | 7.67% (active) | 27.6% | 29.8% | 21.2% | -18.3% (active) | -24.8% (active) | 18.6% | 23.8% | -28% (active) | -32.9% (active) | 30.1% | 2.31% (active) | -2.08% (active) | -29.5% (active) | 28.9% | 0.137% (active) | -57.2% (active) | 53.9% | 9.8% (active) | 
8 | CC(=O)Nc1cccc(Nc2nccc(N[C@@H](C)c3ccccc3)n2)c1 | 18.2% | 34.7% | 40.6% | 8.72% (active) | 5.42% (active) | 45% | -43.4% (active) | 16.4% | 26.6% | -3.46% (active) | 24.8% | 7.64% (active) | 28.7% | 21.2% | 27.6% | -8.12% (active) | 9.09% (active) | 40.5% | 22.6% | 
9 | O=C(NNc1ccccc1)n1c(=O)c2ccccc2c(=O)n1-c1ccccc1 | 100% | 95.7% | 98.8% | 90.7% | 105% | 93.9% | 86.4% | 83.1% | 92.5% | 109% | 104% | 45.8% | 96.5% | 109% | 92.8% | 87.2% | 97.5% | 77.6% | 100% | 
10 | CSc1ccc(C(=O)Nc2ccc3nn(/C(C#N)=C/c4ccccn4)nc3c2)cc1 | -84% (active) | -59.2% (active) | 15.4% | -46.2% (active) | -54.9% (active) | -48.5% (active) | -87.9% (active) | 10.6% | -95.5% (active) | -86.1% (active) | -97% (active) | -1.86% (active) | -82.1% (active) | -94.6% (active) | -26.3% (active) | -49% (active) | -88.3% (active) | -67.6% (active) | -76.8% (active) | 
11 | O=C(NNc1nc2cc(F)ccc2n2c(C(=O)N3CCN(C4CC4)CC3)ccc12)c1ncccn1 | 38.4% | 11.4% | 29.9% | 20% | 8.44% (active) | 69.2% | 67.1% | 24.5% | -9.79% (active) | 7.77% (active) | 47.8% |  | 33.2% | 64.8% | 29.9% | -33.9% (active) | 12.9% | 19.7% | -33% (active) | 43.6%
12 | C=C1CC[C@@H]2[C@]3(C)COC(c4cn(-c5ccccc5)nc4-c4ccccc4)O[C@@H]3CC[C@@]2(C)[C@@H]1C/C=C1/C(=O)OC[C@H]1O (some centres undefined) | -84.7% (active) | -90.4% (active) | 29.1% | -68.1% (active) | -75.9% (active) | -88.1% (active) | -88.1% (active) | -22.2% (active) | -61.3% (active) | -90.9% (active) | 8.33% (active) | -29.9% (active) | -90.2% (active) | -90.8% (active) | 8.39% (active) | -97.5% (active) | -98.6% (active) | -77.2% (active) | -80.4% (active) | 
13 | N#Cc1c(-c2cccnc2)cc(-c2ccc3ccccc3c2)[nH]c1=O | 77% | 81.9% | 90.1% | 91.8% | 83.7% | 78.5% | 66.2% | 85.1% | 11.9% | 115% | 80.2% | 86.6% | 94.8% | 50.6% | 71.7% | 71.4% | 7.22% (active) | 105% | 116% | 
14 | C/C(=N\Nc1ccc(S(N)(=O)=O)cc1)c1ccc(N=Nc2c(Nc3ccccc3)[nH][nH]c2=O)cc1 | 0.196% (active) | 42.5% | 9.22% (active) | -17.8% (active) | 8.87% (active) | -7.76% (active) | -28.8% (active) | 75% | -45.3% (active) | -10.5% (active) | 13.8% |  | -65.9% (active) | -24.1% (active) | 9.33% (active) | 5.12% (active) | -77.4% (active) | 5.63% (active) | -62.5% (active) | -31.3% (active)
15 | O=C(Cn1c(/C=C/c2cccc([N+](=O)[O-])c2)nc2ccccc2c1=O)Nc1ccccc1 | 77.2% | 75.7% | 83.9% | 53.6% | 67.2% | 64.2% | 91.8% | 56.1% | 59.6% | 81.1% | 69.4% |  | 75.1% | 55.5% | 78.5% | 68.5% | 8.73% (active) | 104% | 70.6% | 33.8%
16 | CCN1CCN(Cc2ccc(C(=O)Nc3cccc(C#Cc4cccc5[nH]nc(N)c45)c3)cc2C(F)(F)F)CC1 | -82.6% (active) | -35.2% (active) | -95.2% (active) | -66.1% (active) | -39.2% (active) | -69.8% (active) | -59.9% (active) | -84.8% (active) | -98.5% (active) | -86.6% (active) | -41.8% (active) |  | -76.2% (active) | -87.6% (active) | -61.6% (active) | -87.1% (active) | -97.4% (active) | -89.3% (active) | -95.2% (active) | -90.8% (active)
